Reference: PubChem BioAssay (Tox21)
Inconclusive results are not listed. Calls of active or inactive are those of the source. Calls follow the shape of the dose curve; as a rule, active = well fitted curve in the direction sought with a large enough effect in the repeat runs; inconclusive = weak or mixed curves; inactive = no such curve, though single readings can be large; an effect the other way counts as inactive or inconclusive.

Columns and labels:
[1] = A CellTox Green Cytotoxicity Assay to monitor cytotoxicity in HEK293 cells - 40 hour (AID 1224871); details: CellTox Green fluorescence; series mostly up to 76.8 µM; also: nearly all actives have a fitted effect of over 45% in size; also: potency is read from the fitted curve at half-maximal effect
Method in brief: (§1)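 Each value comes from one timepoint of a single continuous run in which HEK293 cells with CellTox Green were exposed to compound for up to 40 h at 37 C, dye fluorescence rising with cell death.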

[2] = qHTS RealTime-Glo MT Cell Viability Assay in HEK293 cells - 16 hour (AID 1224872); details: RealTime-Glo luminescence; series mostly up to 76.8 µM; also: nearly all actives have a fitted effect of over 50% in size; also: potency is read from the fitted curve at half-maximal effect
Method in brief: (§2)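 Reads taken at 0, 8, 16, 24, 32 and 40 h from the same wells. HEK293 cells (600/well) carried RealTime-Glo reagents from seeding, with compound added after a 5 h settle at 37 C.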

[3] = qHTS RealTime-Glo MT Cell Viability Assay in HepG2 cells - 8 hour (AID 1224873); details: RealTime-Glo luminescence; series mostly up to 76.8 µM; also: nearly all actives have a fitted effect of over 55% in size; also: potency is read from the fitted curve at half-maximal effect
Method in brief: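 HepG2 cells mixed with RealTime-Glo MT reagents (NanoLuc plus cell-permeant prosubstrate) were seeded at 600 cells/well, incubated 5 h at 37 C/5% CO2, then pinned with compounds in DMSO; nonlytic luminescence tracked viability during 40 h treatment.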

[4] = qHTS RealTime-Glo MT Cell Viability Assay in HEK293 cells - 40 hour (AID 1224874); details: RealTime-Glo luminescence; max response: stronger effect = lower value; also: nearly all actives have a fitted effect of over 50% in size; also: potency is read from the fitted curve at half-maximal effect
Method in brief: (§3)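 qHTS format; HEK293 cells with NanoLuc/prosubstrate reagent, 37 C/5% CO2 for 5 h pre-dosing; compounds 23 nL in DMSO; luminescence at each time point reflects viable cells.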

[5] = A CellTox Green Cytotoxicity Assay to monitor cytotoxicity in HEK293 cells - 24 hour (AID 1224875); details: CellTox Green fluorescence; series mostly up to 76.8 µM; also: nearly all actives have a fitted effect of over 45% in size; also: potency is read from the fitted curve at half-maximal effect
Method in brief: as §1

[6] = A CellTox Green Cytotoxicity Assay to monitor cytotoxicity in HepG2 cells - 16 hour (AID 1224876); details: CellTox Green fluorescence; series mostly up to 76.8 µM; also: nearly all actives have a fitted effect of over 45% in size; also: potency is read from the fitted curve at half-maximal effect
Method in brief: (§4)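 Continuous culture of HepG2 cells with a membrane-impermeant DNA dye; rising fluorescence marks dead cells. Compound exposure lasted up to 40 h at 37 C, with reads every 8 h from 0 h.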

[7] = qHTS RealTime-Glo MT Cell Viability Assay in HepG2 cells - 32 hour (AID 1224877); details: RealTime-Glo luminescence; series mostly up to 76.8 µM; also: nearly all actives have a fitted effect of over 55% in size; also: potency is read from the fitted curve at half-maximal effect
Method in brief: (§5)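 HepG2 suspension premixed with RealTime-Glo reagents is plated at 600 cells per well and left 5 h at 37 C/5% CO2. Compounds in DMSO then go in, and bioluminescence reflecting viable cell number is recorded over 40 h.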

[8] = A CellTox Green Cytotoxicity Assay to monitor cytotoxicity in HepG2 cells - 24 hour (AID 1224878); details: CellTox Green fluorescence; series mostly up to 76.8 µM; also: nearly all actives have a fitted effect of over 45% in size; also: potency is read from the fitted curve at half-maximal effect
Method in brief: as §4

[9] = A CellTox Green Cytotoxicity Assay to monitor cytotoxicity in HepG2 cells - 40 hour (AID 1224879); details: CellTox Green fluorescence; series mostly up to 76.8 µM; also: nearly all actives have a fitted effect of over 40% in size; also: potency is read from the fitted curve at half-maximal effect
Method in brief: as §4

[10] = qHTS RealTime-Glo MT Cell Viability Assay in HEK293 cells - 0 hour (AID 1224880); details: RealTime-Glo luminescence; series mostly up to 76.8 µM
Method in brief: as §3

[11] = A CellTox Green Cytotoxicity Assay to monitor cytotoxicity in HEK293 cells - 32 hour (AID 1224881); details: CellTox Green fluorescence; series mostly up to 76.8 µM; also: nearly all actives have a fitted effect of over 40% in size; also: potency is read from the fitted curve at half-maximal effect
Method in brief: as §1

[12] = A CellTox Green Cytotoxicity Assay to monitor cytotoxicity in HepG2 cells - 0 hour (AID 1224882); details: CellTox Green fluorescence; series mostly up to 76.8 µM; also: nearly all actives have a fitted effect of over 35% in size; also: potency is read from the fitted curve at half-maximal effect
Method in brief: as §4

[13] = A CellTox Green Cytotoxicity Assay to monitor cytotoxicity in HepG2 cells - 32 hour (AID 1224883); details: CellTox Green fluorescence; series mostly up to 76.8 µM; also: nearly all actives have a fitted effect of over 50% in size; also: potency is read from the fitted curve at half-maximal effect
Method in brief: as §4

[14] = qHTS RealTime-Glo MT Cell Viability Assay in HepG2 cells - 16 hour (AID 1224885); details: RealTime-Glo luminescence; series mostly up to 76.8 µM; also: nearly all actives have a fitted effect of over 50% in size; also: potency is read from the fitted curve at half-maximal effect
Method in brief: as §5

[15] = qHTS RealTime-Glo MT Cell Viability Assay in HEK293 cells - 24 hour (AID 1224886); details: RealTime-Glo luminescence; series mostly up to 76.8 µM; also: nearly all actives have a fitted effect of over 50% in size; also: potency is read from the fitted curve at half-maximal effect
Method in brief: as §2

[16] = qHTS RealTime-Glo MT Cell Viability Assay in HEK293 cells - 8 hour (AID 1224887); details: RealTime-Glo luminescence; series mostly up to 76.8 µM; also: nearly all actives have a fitted effect of over 50% in size; also: potency is read from the fitted curve at half-maximal effect
Method in brief: as §3

[17] = qHTS RealTime-Glo MT Cell Viability Assay in HepG2 cells - 0 hour (AID 1224889); details: RealTime-Glo luminescence; series mostly up to 76.8 µM; also: nearly all actives have a fitted effect of over 50% in size
Method in brief: as §5

[18] = A CellTox Green Cytotoxicity Assay to monitor cytotoxicity in HEK293 cells - 8 hour (AID 1224884); details: CellTox Green fluorescence; series mostly up to 76.8 µM; also: nearly all actives have a fitted effect of over 35% in size; also: potency is read from the fitted curve at half-maximal effect
Method in brief: as §1

[19] = A CellTox Green Cytotoxicity Assay to monitor cytotoxicity in HEK293 cells - 16 hour (AID 1224888); details: CellTox Green fluorescence; series mostly up to 76.8 µM; also: nearly all actives have a fitted effect of over 35% in size; also: potency is read from the fitted curve at half-maximal effect
Method in brief: as §1

[20] = A CellTox Green Cytotoxicity Assay to monitor cytotoxicity in HepG2 cells - 8 hour (AID 1224890); details: CellTox Green fluorescence; series mostly up to 76.8 µM; also: nearly all actives have a fitted effect of over 45% in size; also: potency is read from the fitted curve at half-maximal effect
Method in brief: as §4
% is scaled to controls: 0 for no effect and ±100 for the full control effect.

CCCC(c1cc(C(C)(C)C)c(O)cc1C)c1cc(C(C)(C)C)c(O)cc1C
inactive: Potency [10] | Potency [12] | Potency [17]
active: Potency [1] 49.6 µM | Potency [2] 24.8 µM | Potency [3] 39.4 µM | Potency [4] 17.6 µM | Potency [5] 55.6 µM | Potency [6] 44.2 µM | Potency [7] 35.1 µM | Potency [8] 39.4 µM | Potency [9] 31.3 µM | Potency [11] 49.6 µM | Potency [13] 35.1 µM | Potency [14] 44.2 µM | Potency [15] 22.1 µM | Potency [16] 44.2 µM

CCCCCCCCCCC=O
inactive: Potency [1] | Potency [2] | Potency [3] | max response [4] 2.14% | Potency [5] | Potency [6] | Potency [7] | Potency [8] | Potency [9] | Potency [10] | Potency [11] | Potency [12] | Potency [13] | Potency [18] | Potency [14] | Potency [15] | Potency [16] | Potency [19] | Potency [17] | Potency [20]

CC(=O)OCC(C)OC(C)=O (stereo unspecified)
inactive: Potency [1] | Potency [2] | Potency [3] | max response [4] -0.171% | Potency [5] | Potency [6] | Potency [7] | Potency [8] | Potency [9] | Potency [10] | Potency [11] | Potency [12] | Potency [18] | Potency [14] | Potency [15] | Potency [16] | Potency [19] | Potency [17] | Potency [20]

COC(=O)c1cc(Cl)ccc1OC
inactive: Potency [1] | Potency [2] | Potency [3] | max response [4] 6.18% | Potency [5] | Potency [6] | Potency [7] | Potency [8] | Potency [9] | Potency [10] | Potency [11] | Potency [12] | Potency [13] | Potency [18] | Potency [14] | Potency [15] | Potency [16] | Potency [19] | Potency [17] | Potency [20]

CC(C)(C)c1ccc(C(=O)CCCN2CCC(OC(c3ccccc3)c3ccccc3)CC2)cc1
inactive: Potency [10] | Potency [17]
active: Potency [1] 23.9 µM | Potency [2] 8.49 µM | Potency [3] 19 µM | Potency [4] 9.52 µM | Potency [5] 21.3 µM | Potency [6] 23.9 µM | Potency [7] 19 µM | Potency [8] 23.9 µM | Potency [9] 19 µM | Potency [11] 23.9 µM | Potency [13] 21.3 µM | Potency [14] 21.3 µM | Potency [16] 9.52 µM | Potency [19] 21.3 µM | Potency [20] 23.9 µM

CCCCN1CCCC[C@H]1C(=O)Nc1c(C)cccc1C
inactive: Potency [1] | Potency [2] | Potency [3] | max response [4] -2.09% | Potency [5] | Potency [6] | Potency [7] | Potency [8] | Potency [9] | Potency [10] | Potency [11] | Potency [12] | Potency [13] | Potency [18] | Potency [14] | Potency [15] | Potency [16] | Potency [19] | Potency [17] | Potency [20]

Cc1onc(-c2c(Cl)cccc2Cl)c1C(=O)N[C@@H]1C(=O)N2[C@@H]1SC(C)(C)[C@@H]2C(=O)O
inactive: Potency [1] | Potency [2] | Potency [3] | max response [4] 9.42% | Potency [5] | Potency [6] | Potency [7] | Potency [8] | Potency [9] | Potency [10] | Potency [11] | Potency [12] | Potency [13] | Potency [18] | Potency [14] | Potency [15] | Potency [16] | Potency [19] | Potency [17] | Potency [20]

O=[N+]([O-])c1ccccc1Nc1ccccc1
inactive: Potency [1] | Potency [2] | Potency [3] | max response [4] 0.685% | Potency [5] | Potency [6] | Potency [7] | Potency [8] | Potency [9] | Potency [10] | Potency [11] | Potency [12] | Potency [13] | Potency [14] | Potency [15] | Potency [16] | Potency [19] | Potency [17] | Potency [20]

Nc1ccc2c3c(cccc13)-c1ccccc1-2
active: Potency [1] 39.3 µM | Potency [2] 24.8 µM | Potency [4] 27.8 µM | Potency [5] 44.1 µM | Potency [6] 39.3 µM | Potency [8] 44.1 µM | Potency [9] 44.1 µM | Potency [11] 44.1 µM | Potency [12] 24.8 µM | Potency [13] 44.1 µM | Potency [18] 44.1 µM | Potency [15] 24.8 µM | Potency [16] 19.7 µM | Potency [19] 44.1 µM | Potency [20] 39.3 µM
inactive: Potency [3] | Potency [7] | Potency [10] | Potency [17]

N#CC1(c2ccc(F)cc2)CCC(=O)CC1
inactive: Potency [1] | Potency [2] | Potency [3] | max response [4] 6.72% | Potency [5] | Potency [6] | Potency [7] | Potency [8] | Potency [9] | Potency [10] | Potency [11] | Potency [12] | Potency [13] | Potency [16] | Potency [19] | Potency [17] | Potency [20]

Oc1cccc2cc3cccc(O)c3c(O)c12
inactive: Potency [1] | Potency [2] | Potency [3] | max response [4] 0.771% | Potency [5] | Potency [6] | Potency [7] | Potency [8] | Potency [9] | Potency [10] | Potency [11] | Potency [12] | Potency [14] | Potency [15] | Potency [16] | Potency [19] | Potency [17] | Potency [20]
